Compounds with a hit are over-represented: about 0.84% of the library has one in this group of screens.
PPARg SRC1 recr = promotes SRC-1 coactivator recruitment by human PPARgamma | P37231 | PPARgamma-SRC-1 coactivator recruitment biochemical assay | activation, % at 8 µM | 0.41% of 200,000 active; in the data active means activation above about 19%
Target sequence (P37231 whole entry, looked up): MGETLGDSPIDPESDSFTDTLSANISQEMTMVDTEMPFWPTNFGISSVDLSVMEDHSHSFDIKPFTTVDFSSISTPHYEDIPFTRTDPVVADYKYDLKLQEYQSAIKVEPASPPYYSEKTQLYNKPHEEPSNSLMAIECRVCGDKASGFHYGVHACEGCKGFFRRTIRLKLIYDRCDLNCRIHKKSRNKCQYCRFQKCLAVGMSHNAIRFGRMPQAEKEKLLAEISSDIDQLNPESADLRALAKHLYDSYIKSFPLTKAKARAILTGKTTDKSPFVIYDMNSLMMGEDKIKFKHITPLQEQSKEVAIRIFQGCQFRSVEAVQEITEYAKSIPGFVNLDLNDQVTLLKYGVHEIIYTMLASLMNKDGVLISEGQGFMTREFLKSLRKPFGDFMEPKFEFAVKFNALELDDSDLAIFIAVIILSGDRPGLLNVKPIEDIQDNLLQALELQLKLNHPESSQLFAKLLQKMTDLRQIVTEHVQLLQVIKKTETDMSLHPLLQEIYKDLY
PPARg SRC3 recr = PPARgamma-driven SRC-3 recruitment agonism; activation, % at 8 µM; P37231; AID 731; biochemical PPARgamma/SRC-3 coactivator recruitment assay; 0.26% of 200,000 active; in the data active means activation above about 23%
SRC1 TRFRET art = TR-FRET artefact, counter-screen to PPARgamma/SRC-1 agonist assay | TR-FRET ratio at 8 µM | TR-FRET detection artefact counter-screen, emission ratio; hits give high values | 0.34% of 99,000 active | AID 1051; in the data active means TR-FRET ratio above about 2300
SRC3 TRFRET art = counter-screen for PPARgamma SRC-3 recruitment agonists: TR-FRET artefact; PPARgamma/SRC-3 format; hits give high values; TR-FRET ratio at 8 µM; 0.39% of 99,000 active
SRC2 TRFRET art = TR-FRET artefact, counter-screen to PPARgamma/SRC-2 agonist assay; hits give high values; 0.4% of 200,000 active; AID 1049; TR-FRET ratio at 8 µM
PPARg SRC-2 ag = PPARgamma-driven SRC-2 recruitment agonism; activation, % at 8 µM; AID 1032; P37231; PPARgamma LBD-SRC-2 recruitment, biochemical; 0.34% of 200,000 active; in the data active means activation above about 22%
Numbers stand for hits; i = inactive; nt = no result shown. Unless noted, no stated cut-off is given here; in the data, active means TR-FRET ratio above about 2000; inactive means the rest.

SMILES	PPARg SRC1 recr	PPARg SRC3 recr	SRC1 TRFRET art	SRC3 TRFRET art	SRC2 TRFRET art	PPARg SRC-2 ag
Cc1ccccc1S(=O)(=O)Nc1nc2ccccc2nc1NCCO	i	i	nt	nt	i	i
COc1ccc(S(=O)(=O)Nc2c(F)cccc2F)cc1	i	i	i	i	2118	22
Cc1ccccc1-n1c(-c2ccco2)n[nH]c1=S	i	i	i	i	i	27
CNC(=S)N1N=C(c2ccc(C)cc2)CC1c1cc(OC)ccc1OC (stereo not drawn)	i	i	2589	2547	i	i
CCCCOC(=O)CSc1nc(N)c(C#N)c(-c2ccc(OCC)cc2)c1C#N	56	i	nt	nt	i	i
Cn1c(=O)[nH]c(=O)c2c1nc(Br)n2Cc1ccccc1Cl	i	i	nt	nt	i	i
CC1=C(C(N)=O)C(c2ccc(Cl)cc2Cl)n2ncnc2N1 (stereo not drawn)	i	i	nt	nt	i	i
COc1ccc(C(=O)Nc2nc3c(s2)CCCC3)cc1S(=O)(=O)N1CCCc2ccccc21	i	i	i	2089	i	i
O=C(COC(=O)c1ccccc1NC(=O)c1ccco1)NC1CCS(=O)(=O)C1 (stereo not drawn)	i	i	i	i	i	i
CCOc1ccc(N(CC(=O)NCc2ccc(F)cc2)S(=O)(=O)c2c(C)noc2C)cc1	i	i	nt	nt	i	i
CC(O)C(=O)N/N=C/c1cccc(Cl)c1Cl (stereo not drawn)	i	i	nt	nt	i	i
COc1cccc(CN2CCN(C(=O)CC(C)C)CC2)c1	i	i	i	i	i	i
c1coc(-c2nnc3sc(Cc4cccs4)nn23)c1	i	i	nt	nt	i	i
Cc1cccc(CSc2nc3c(c(-c4cccs4)c2C#N)CN(C)CC3)c1	i	i	i	i	i	i
Nc1nc(-c2ccc(Cl)cc2)nnc1-c1ccc(Br)cc1	i	i	i	3281	i	i
CCn1c(/C(C#N)=N/O)nc2ccccc21	i	i	i	i	i	i
NC1=Nc2cccc3cccc1c23	i	i	i	i	i	i
Cc1onc(-c2ccccc2Cl)c1C(=O)N1CCOC12CCN(c1cccc(F)n1)CC2	i	i	i	i	i	i
CCc1n[nH]c(=S)n1/N=C/c1ccc(N(C)c2ccccc2)cc1	i	i	i	i	i	i
CCc1nc(SCC(=O)NCCc2ccccc2)c2oc3ccccc3c2n1	i	i	nt	nt	2202	i
Cc1cccc(C(=O)NNC(=O)c2ccc(Cl)cc2)c1O	i	i	nt	nt	i	i
O=C(Cn1c(=S)[nH]c2ncccc2c1=O)NCCc1ccccc1	i	i	2328	i	i	i
COc1ccc(OCC(=O)Nc2cc(-c3nn(C)c(=O)c4ccccc34)ccc2OC)cc1	38	i	nt	nt	i	i
COc1ccccc1NCCC(=O)OCC(=O)NCc1ccco1	i	i	nt	nt	i	i
CC(C)(C)c1ccc(C(=O)NCC(=O)OCC(=O)c2ccc3c(c2)-c2ccccc2C3)cc1	i	i	2576	i	2064	i
SMILES	PPARg SRC1 recr	PPARg SRC3 recr	SRC1 TRFRET art	SRC3 TRFRET art	SRC2 TRFRET art	PPARg SRC-2 ag
C=CCOc1cccc(C2C(C(=O)c3ccc(C)o3)=C(O)C(=O)N2Cc2ccncc2)c1 (stereo not drawn)	i	i	nt	nt	2037	i
CN1/C(=C\C(=O)COc2ccc3c(c2)OCO3)C(C)(C)c2ccccc21	i	i	nt	nt	2258	i
COc1ccc(-c2ccc(C#N)c(SCC(=O)NCCc3ccccc3)n2)cc1OC	i	i	i	i	2078	i
CCOC(=O)C1=C(C)NC(SCC(=O)O)=NC1c1ccccc1 (stereo not drawn)	i	i	i	i	2481	40
CC(=O)N(C(C)=O)c1c(C#N)c(C)n(-c2ccccc2)c1C(=O)c1ccccc1	i	i	nt	nt	i	i
CCn1cc(CNCc2cn(C)nc2-c2ccc(C3CCCCC3)cc2)cn1	22	i	i	i	i	i
CCCC(=O)NNC(=O)c1ccoc1C	i	i	i	i	i	i
COc1cc(-c2[nH]ncc2CN2CCc3sccc3C2)cc(OC)c1OC	i	i	i	i	i	i
CC(C)(C)c1ccc(C(=O)N/N=C/c2ccc(OCCCF)cc2)cc1	i	i	i	i	i	i
Cc1ccc(-c2nnc(NCc3nc4ccccc4[nH]3)c3ccccc23)cc1S(=O)(=O)N1CCCCC1	i	i	i	2547	i	i
COc1ccc(-n2c(SCCC#N)nnc2-c2cc(Cl)ccc2OC)cc1Cl	i	i	nt	nt	2116	i
Cn1c(=O)c2c(nc(SCC(=O)c3ccc(F)cc3)n2C)n(C)c1=O	i	i	i	i	i	i
CC(C)CCNC(=O)NC(=O)COC(=O)/C=C/c1cnc2ccccc2n1	i	i	nt	nt	2705	64
Cc1[nH]c2ccccc2c1/C=N/Nc1ccccn1	i	i	i	i	2002	i
COc1cc(/C=C2\SC(=S)N(CC(=O)Nc3ccccn3)C2=O)cc(OC)c1OC	i	i	i	i	i	i
Cc1nc2ccc(NC(=O)c3ccc(Cl)c(S(=O)(=O)N(C)c4ccccc4)c3)cc2s1	i	i	i	2532	i	i
Cn1c(=O)c(Oc2cc(Cl)cc(Cl)c2)nc2ccccc21	29	i	nt	nt	i	i
CCOC(=O)c1cc(-c2ccc3c(c2)OCO3)nc2onc(C)c12	i	i	nt	nt	1971	i
CCN(CC)c1ccc(/C=N/NC(=O)CN2CCCc3ccccc32)cc1	i	i	i	i	i	i
NC(=O)c1c(NC(=S)Nc2ccccc2)sc2c1CCCC2	i	i	2381	i	i	i
CC(C)NC(=O)NC(=O)CSc1ccccc1F	i	38	i	3589	i	i
COc1ccc(C(C(=O)NC2CCCC2)N(C(=O)c2snc(-c3ccc(F)cc3)c2N)c2ccc(OC)cc2)cc1 (stereo not drawn)	i	i	nt	nt	2223	i
O=C(Nc1ccccc1-c1nc2ccccc2s1)c1cccnc1	i	i	i	i	4568	i
CCOC(=O)C1CCCN(C(=O)c2cn(CC)c(=O)c3cc(OC)c(OC)cc23)C1 (stereo not drawn)	i	i	nt	nt	i	i
O=C(Nc1ccccc1F)Nc1cc(S(=O)(=O)N2CCOCC2)ccc1N1CCCC1	i	i	i	i	i	i
SMILES	PPARg SRC1 recr	PPARg SRC3 recr	SRC1 TRFRET art	SRC3 TRFRET art	SRC2 TRFRET art	PPARg SRC-2 ag
CSc1nc2ccc3nc(NC(=O)c4cccs4)sc3c2s1	41	i	nt	nt	i	i
CC(=O)c1cnc(-c2ccccn2)s1	i	i	i	i	i	i
CNC(=S)N1N=C(c2ccc(C)cc2)CC1c1ccc(Br)cc1 (stereo not drawn)	i	i	nt	nt	2002	i
O=[N+]([O-])c1ccc2[nH]c(O)c(N=NC(=S)NCC3CCCO3)c2c1 (stereo not drawn)	i	i	i	i	i	i
Cc1cc(=O)[nH]c2c1c(C)nn2C1CCCC1	i	i	nt	nt	4512	73
CCOCCCn1c(SCC(=O)NCc2ccc3c(c2)OCO3)nc2ccccc2c1=O	i	i	i	i	i	i

Assay outcomes: PubChem BioAssay, The Scripps Research Institute Molecular Screening Center
